# Bioassay records (PubChem)
# Compounds with a hit are over-represented: about 19% of the library has one in this group of screens.
# DT40 TDP1 CPT: DT40-hTDP1 cell growth loss with CPT; Potency, µM (titrated, usually from 46.2 µM), inactives show at the top dose activity change, negative = growth inhibition, most hits filed as inhibitors; chicken DT40 Tdp1-/-;hTDP1 cells + 20 nM CPT, ATP luminescence, 48 h; actives 12% (n = 420,000); further: potency means the concentration at half of the fitted maximal effect; on the % scale 0 is the no-effect control and ±100 the full control effect; nearly all actives have a fitted effect of over 55% in size
#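 Cell growth measured by CellTiter-Glo luminescence after a minimum 48 h, 37 C compound exposure with 20 nM CPT in Tdp1-knockout DT40 cells stably expressing hTDP1, seeded 400/well; qHTS titration format.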
# IL1B secr inh: inhibitors of inflammasome signaling (IL-1 beta secretion); THP-1 LPS/ATP IL-1B secretion, AlphaLISA, 16 h; hits give low values; activity change, % at 57.5 µM; actives 4.7% (n = 360,000); in the data active means activity change below about -50%; inconclusive means mostly about -30% to -49%; further: on the % scale 0 is the no-effect control and ±100 the full control effect
#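 THP-1 cells pretreated 1 hr with compounds (up to 57.5 uM final), then stimulated with LPS (250 ng/mL final) plus ATP (1.25 mM final); secreted IL-1B measured by AlphaLISA after 16 hr, decreased signal indicating inhibition.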
# MCF10A rerep: induces DNA re-replication in MCF 10a normal breast cells. MCF 10A DNA re-replication, Hoechst nuclear intensity, 48 h. Potency, µM (titrated, usually from 46.1 µM), for the others: at the highest dose activity, positive = re-replication, hits mostly activators. actives 2.9% (n = 350,000); further: potency means the concentration at half of the fitted maximal effect; % of control where 0% means no effect; nearly all actives have a fitted effect of over 50% in size
# BCR signal inh: inhibitors of chronic active B-cell receptor signaling | ABC-DLBCL IkBa-CBG/CBR reporter, luminescence ratio, 4 h | Potency, µM (top dose mostly 46.1 µM), without a hit: at the highest dose activity change, negative = inhibition, hits mostly inhibitors | actives 0.05% (n = 340,000) | AID 493014; active means well fitted inhibition curve with a large enough effect in the signal ratio, with a control signal flat, not every such curve was filed as active; inconclusive means small, poorly fitted or top-dose-only effect, or effect the other way, or a change in a side signal; the % refers to the signal ratio;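 further: potency means the concentration at half of the fitted maximal effect; plate controls were basal doxycycline-induced cells for no effect and cells given 10 µM MG132 for full effect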
#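 Doxycycline induced both beetle luciferases in TMD8 lymphoma cells; IKK-driven degradation limits the IkappaBalpha-fused green signal, while red luminescence normalises for cell number and nonspecific effects. Compounds tested up to 46 uM, 4 hrs.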
# DT40 TDP1 no CPT: qHTS for Inhibitors of human tyrosyl-DNA phosphodiesterase 1 (TDP1): qHTS in cells in absence of CPT; Potency, µM (series often up to 46.2 µM), for inactives: top-dose activity change, negative = growth inhibition, hits mostly inhibitors; DT40 Tdp1-/- hTDP1 cells, no CPT, ATP luminescence, 48 h; actives 15% (n = 420,000); further: potency means the concentration at half of the fitted maximal effect; on the % scale 0 is the no-effect control and ±100 the full control effect; nearly all actives have a fitted effect of over 55% in size
#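 Chicken DT40 Tdp1-/- cells stably complemented with human TDP1 were seeded at 400 cells/well with DMSO in place of 20 nM camptothecin. After compound pinning, cells grew at least 48 hr at 37 °C; viability read by CellTiter-Glo luminescence.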
# SW480 rerep: induces DNA re-replication in SW480 colon adenocarcinoma cells. SW480 DNA re-replication, Hoechst DNA content imaging, 48 h. Potency, µM (doses to about 46.1 µM), without a hit: at the highest dose re-replication activation, most hits filed as activators. actives 1.8% (n = 340,000). AID 624297; further: potency means the concentration at half of the fitted maximal effect; % of control where 0% means no effect; nearly all actives have a fitted effect of over 55% in size
#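 Image-based DNA-content assay: after two days of treatment, nuclei were labelled with the DNA dye Hoechst and imaged, and hits were compounds raising the count of nuclei showing high fluorescence intensity.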
# * hit, by the source's call; ? = inconclusive; / = no result given; [ ] = remark or other dose. Unless noted, the call rests on the fitted dose curve; in most records, active means well fitted curve in the direction sought with a large enough effect; inconclusive means small, poorly fitted or top-dose-only effect, or another doubt; inactive means no such curve, though single readings can be large; an effect the other way counts as inactive or inconclusive.
SMILES,DT40 TDP1 CPT,IL1B secr inh,MCF10A rerep,BCR signal inh,DT40 TDP1 no CPT,SW480 rerep
O=C(NCc1ccco1)C1CCN(c2nc3ccccc3n2Cc2ccc(F)cc2)CC1,?,?,9%,19%,16µM*,1%
CC(C)(C)NCC(O)Cn1cc(C=O)c2ccccc21 (stereo not given),-7%,0,0%,2%,-1%,?
Cc1cc2nc(-c3ccc(NC(=O)c4ccccc4F)cc3)oc2cc1C,?,/,/,/,8.2µM*,/
O=C(NCC(=O)N1CCN(S(=O)(=O)c2ccccc2F)CC1)c1ccc(Br)o1,-15%,13,-1%,0%,-3%,-16%
CN(Cc1ccccc1)C(=O)c1ccc(NC(=O)C2=CSCCO2)cc1,1%,-11,-3%,?,-2%,-1%
O=C(c1ccc(COc2ccccc2Br)o1)N1CCN(c2ccccn2)CC1,-25%,17,?,?,-17%,0%
COCCn1c(=O)cnc2cnc(N3CCN(C)CC3)nc21,23µM*,/,/,/,-22%,/
O=C(NCCO)c1ccc(CSc2nc3ccccc3[nH]2)cc1,-25%,22,-8%,0%,?,-4%
CCOC(=O)c1c(N2C(=O)Nc3ccccc3N2O)sc2c1CCCC2,3%,-1,20%,6%,7%,-2%
CCC(Oc1ccccc1)C(=O)Nc1ccccc1N1CCCC1 (stereo not given),?,13,7%,?,?,-2%
CCCN(CCC)CC(O)Cn1cc(/C=C/C(=O)c2ccc(OC)cc2)c2ccccc21 (stereo not given),?,/,/,/,5.2µM*,/
Cc1ccc(-c2cc(N)n(-c3ccc(C)cc3)n2)cc1,?,1,-1%,?,?,3%
COc1cccc(N/C=C/C(=O)c2ccc(C)cc2)c1,24%,-4,-2%,?,2%,2%
CCN1CCOC(=O)C1CC(=O)Nc1ccccc1C(F)(F)F (stereo not given),3.3µM*,/,/,/,3.7µM*,/
c1nc(SSc2ncnc3nc[nH]c23)c2[nH]cnc2n1,5.8µM*,?,?,/,7.3µM*,?
CCCCCCCOc1ccc(CC(=O)NO)cc1,10µM*,/,/,/,10µM*,/
CCn1c(O)c(/C=C2\C=Nc3ccccc32)sc1=O,-16%,0,?,?,-11%,12%
CC(=O)c1sc(NC(=O)c2c(-c3ccccc3)c(-c3ccccc3)nn(C)c2=O)nc1C,0.41µM*,/,/,/,0.52µM*,/
Cc1ccc(C(=O)OCC(=O)NC(=O)NCc2ccccc2)cc1C,2%,8,10µM*,2%,12%,4%
O=C(CN1C(=O)COc2ccc(S(=O)(=O)N3CCCC3)cc21)NCc1ccccn1,13%,-7,-1%,2%,-6%,-6%
COc1cccc2cc(C(=O)C3=C(O)C(=O)N(Cc4ccco4)C3c3cccnc3)oc12 (stereo not given),?,24,0%,?,23µM*,0%
CCC(C)(C)NC(=O)C(c1ccccn1)N(C(=O)c1csnn1)c1ccc(C)cc1 (stereo not given),-26%,17,0%,?,-28%,1%
CN(C)CCC(=O)C(Cc1ccccc1)c1ccccc1 (stereo not given),5.2µM*,-99*,4.1µM*,/,4.6µM*,?
O=C(CN1CCCC1)Nc1c2c(nc3ccccc13)N(Cc1ccccc1)CC2,21µM*,-6,-5%,2%,-30%,-5%
Cc1cc(C)cc(Cn2cc(CN3CC(N(C)C)CS3(=O)=O)nn2)c1 (stereo not given),2%,5,/,/,-13%,/
SMILES,DT40 TDP1 CPT,IL1B secr inh,MCF10A rerep,BCR signal inh,DT40 TDP1 no CPT,SW480 rerep
Cc1c(NC(=S)N/N=C/c2cccc(O)c2)c(=O)n(-c2ccccc2)n1C,-9%,0,-6%,-12%,-4%,5%
CNc1nc(Oc2cccc(F)c2)c2sccc2n1,-24%,24,/,/,-26%,/
Cc1cn([C@H]2C[C@H](O)[C@@H](CCC(=O)NCc3ccccc3)O2)c(=O)[nH]c1=O,-98%,164,-11%,/,-106%,14%
CC12CCC(C1)C(C)(C)C2=O (stereo not given),-27%,/,0%,/,-1%,-10%
Cc1ccc(C)c(N2CCN(CCCNC(=O)c3cnn(-c4ccccc4)c3C3CCN(C(=O)OC(C)(C)C)CC3)CC2)c1,6.5µM*,/,/,/,4.6µM*,/
COc1ccc(NS(=O)(=O)c2ccc3[nH]c4c(c3c2)CCCCC4)cc1,16µM*,/,/,/,23µM*,/
CC(C)Cc1nnc(NC(=O)C2=COCCO2)s1,-8%,9,2%,?,21%,-33%
O=C(N/N=C/c1ccc(OC(=O)c2ccccc2)cc1)c1cccnc1,-14%,30,13%,-4%,-28%,0%
Cc1ccc(-c2nc(SCC(=O)NCC3CCCO3)c(-c3ccccc3)[nH]2)cc1 (stereo not given),?,-19,5%,-1%,?,?
COc1ccc(NC(=O)CNc2ccccc2C(C)=O)cc1S(=O)(=O)N1CCOCC1,?,-2,2%,-7%,-22%,-37%
COc1ccc(-c2nc3scc(CCNS(=O)(=O)c4c(C)cc(C)cc4C)n3n2)cc1OC,15µM*,/,/,-3%,23µM*,/
COc1ccc(C(=O)OCc2c(C)noc2C)cc1,4%,0,-42%,?,8%,-8%
S=c1[nH]cnc2scc(-c3ccc(Br)cc3)c12,?,-18,?,12%,5.8µM*,12µM*
O=C(c1cn(-c2ccccc2)nc1-c1cccc(Br)c1)N1CCOCC1,-21%,?,1%,-2%,?,1%
CN(C)C(=O)CSc1ncnc2scc(-c3ccccc3)c12,3%,-12,-25%,0%,-28%,28%
Nc1cc(C(=O)OCC(=O)N2CCC(Cc3ccccc3)CC2)ccc1Cl,-26%,-1,-1%,1%,?,0%
Cc1ccccc1C(=O)c1cccn1CC(=O)N1CCCCC1,0%,-12,-3%,8%,?,1%
COc1cccc(-c2nc(SCC(=O)NC3CCCC3)c(-c3ccc(F)cc3)[nH]2)c1,?,/,/,/,21µM*,/
